LMNA splice mod: LMNA splicing modulation; Potency, µM (top dose mostly 46.1 µM), for inactives: at the top dose ratio change, negative = inhibition, actives largely listed as inhibitors; 200,000 tested, 0.01% active; HeLa LMNA splicing GFP/RFP minigene ratio, 48 h; active means well fitted inhibition curve with a large enough effect in the signal ratio, with a control signal flat, not every such curve was filed as active; inconclusive means small, poorly fitted or top-dose-only effect, or effect the other way, or a change in a side signal; the % refers to the signal ratio; further: potency means the concentration at half of the fitted maximal effect
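S3 HeLa stable clones carrying a lamin A-EGFP splicing minigene plus DsRed2 were seeded at 600 cells/well in Opti-MEM with 2% FBS, pin-dosed and incubated 48 h at 37°C. Acumen cytometry (488 nm) gave the GFP/RFP total-intensity ratio.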
ALDH1A1 block: ALDH1A1 (human) enzyme inhibition; P00352; Purified ALDH1A1, NADH fluorescence, propionaldehyde substrate; Potency, µM (highest dose often 75.3 µM), for inactives: at the top dose activity, negative = inhibition, usual class: inhibitors; 220,000 tested, 7.3% active; AID 1030;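 further: potency means the concentration at half of the fitted maximal effect; plate controls were no enzyme wells and a reference inhibitor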
Target sequence (P00352 whole entry, looked up): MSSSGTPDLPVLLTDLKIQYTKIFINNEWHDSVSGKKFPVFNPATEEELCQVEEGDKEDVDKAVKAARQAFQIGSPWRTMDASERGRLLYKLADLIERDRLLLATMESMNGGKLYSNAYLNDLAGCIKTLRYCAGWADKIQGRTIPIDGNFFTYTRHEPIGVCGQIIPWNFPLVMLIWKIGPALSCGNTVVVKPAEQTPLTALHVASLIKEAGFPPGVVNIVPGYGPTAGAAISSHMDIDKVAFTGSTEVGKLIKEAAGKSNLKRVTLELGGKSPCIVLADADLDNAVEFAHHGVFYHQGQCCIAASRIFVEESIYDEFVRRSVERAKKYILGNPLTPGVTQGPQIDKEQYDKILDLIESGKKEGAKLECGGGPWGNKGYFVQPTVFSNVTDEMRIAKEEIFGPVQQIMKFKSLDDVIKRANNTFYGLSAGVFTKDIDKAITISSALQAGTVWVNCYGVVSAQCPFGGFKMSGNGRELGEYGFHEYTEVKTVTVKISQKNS
HPGD block: HPGD (human) dehydrogenase inhibition | P15428 | purified HPGD, NADH fluorescence kinetic, PGE2 substrate | Potency, µM, for the others: at the top dose activity change, negative = inhibition, actives largely listed as inhibitors | 150,000 tested, 4.3% active | AID 894; further: potency means the concentration at half of the fitted maximal effect
Target sequence (P15428 whole entry, looked up): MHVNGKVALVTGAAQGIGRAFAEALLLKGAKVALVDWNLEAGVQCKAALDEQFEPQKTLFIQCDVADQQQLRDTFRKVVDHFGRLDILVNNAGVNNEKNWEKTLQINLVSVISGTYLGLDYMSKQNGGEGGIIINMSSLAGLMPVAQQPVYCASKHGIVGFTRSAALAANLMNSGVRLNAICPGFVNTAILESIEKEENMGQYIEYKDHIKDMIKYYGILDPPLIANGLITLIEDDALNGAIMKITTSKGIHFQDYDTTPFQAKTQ
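NADH formation kinetics: reaction with 30 uM PGE2 and 1 mM NAD+ (final), 20 nM enzyme, Tris-HCl pH 8 with Tween 20, after 15 min compound preincubation at room temperature. Fluorescence change, last versus first of five reads.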
PNC assembly inh: inhibitors of perinucleolar compartment assembly; 140,000 tested, 3.1% active; PC3M PTB-GFP, PNC prevalence imaging, 16 h; stronger effect = lower value; activity change (PNC), negative = inhibition, % at 10 µM;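 active means readout at or below -70, meaning at least 70% loss of cells showing the perinucleolar compartment, a nuclear body marking cancer cells; inconclusive means readout between -30 and a set limit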;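 further: plate controls were DMSO wells for no effect and camptothecin positive control wells for full effect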
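Read-out is percentage of cells bearing a perinucleolar compartment, from automated 20x imaging of fixed, Hoechst-stained PC3M PTB-GFP cells. Cells were seeded 4 h, then exposed 16 h to compound (23 nl of library stock) in duplicate plates.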
ALOX12 inhib: 12-hLO (ALOX12) enzyme inhibition | P18054 | purified 12-hLO, xylenol orange hydroperoxide absorbance | Potency, µM (series often up to 57.1 µM), for inactives: at the top dose activity change, negative = inhibition, usual class: inhibitors | 150,000 tested, 0.12% active; active means well fitted inhibition curve with a large enough effect; inconclusive means small, poorly fitted or top-dose-only effect; further: potency means the concentration at half of the fitted maximal effect; nearly all actives have a fitted effect of over 55% in size
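Xylenol orange chromogenic assay: hydroperoxide from 12hLO oxidises Fe(II), giving red-shifted Fe(III)-XO absorbance. Conditions: 150 nM enzyme, 40 uM arachidonic acid, 25 mM Hepes pH 7.0, 0.01% Triton X-100, 30 min, room temperature.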
Starred values were filed as active, the others as inactive; ? = inconclusive; nt = not tested or not shown; [ ] = another dose, or the depositor's remark. An excerpt weighted towards active compounds, which were near 10% of everything screened. Unless noted, the call rests on the fitted dose curve; in most records, active means well fitted inhibition curve with a large enough effect (not every such curve was filed as active); inconclusive means small, poorly fitted or top-dose-only effect, or another doubt; inactive means no such curve, though single readings can be large or run the other way. Unless noted, on the % scale 0 is the no-effect control and ±100 the full control effect.

SMILES | LMNA splice mod | ALDH1A1 block | HPGD block | PNC assembly inh | ALOX12 inhib
Cc1ccc(O)c(C2=NNC(O)(C(F)(F)F)C2)c1 (stereo unspecified) | -18% | 9% | 25µM* | 27 | -15%
O=C(O)CC1S/C(=N\N=C/c2ccccc2)N(c2ccc(O)cc2)C1=O (stereo unspecified) | -4% | 1% | nt | ? | -1%
COc1ccc(NC(=O)C2CCCN(S(=O)(=O)c3cccs3)C2)cc1OC (stereo unspecified) | -8% | 5% | 2% | -8 | 1%
Cc1onc(-c2cccc(Cl)c2Cl)c1C(=O)O/N=C(\N)c1ccc([N+](=O)[O-])o1 | nt | 5µM* | nt | nt | nt
Cc1cc2c(cc1S(=O)(=O)N(CCN(C)C)Cc1ccccc1)OCC(=O)N2 | -10%[46 µM] | nt | nt | nt | nt
C=CCNc1nc(-c2ccc([N+](=O)[O-])cc2)cs1 | ? | 4% | -10% | -114* | -2%
Cc1cccnc1NC(=O)C1c2ccccc2Oc2ccccc21 | ? | 12% | -9% | 2 | -2%
COc1c2c(nc3occc13)C(CC=C(C)C)(OC)C(OC(C)=O)CC2 (stereo unspecified) | 1% | -11% | 5% | -14 | 1%
COC(=O)COc1ccc(S(=O)(=O)NCCC2=CCCCC2)cc1 | -10% | 22µM* | -1% | 10 | 7%
COc1ccc2cc(C(=O)OC(C)C)sc(=O)c2c1OC | -5% | 5µM* | ? | 4 | 5%
Cc1cccc(CNC(=O)C2CCN(c3nn4cc(-c5ccc(F)cc5)nc4s3)CC2)c1 | 13%[46 µM] | nt | nt | nt | nt
COc1ccc2c(CC(=O)N3CCN(S(=O)(=O)c4cccs4)CC3)coc2c1 | ? | 2.8µM* | -5% | 10 | -10%
COc1ccc(NS(=O)(=O)c2ccc(N/N=C(\C)c3ccncc3)c([N+](=O)[O-])c2)cc1 | ? | 1% | 6.3µM* | 7 | 6%
O=Cc1ccc(Oc2cc(-c3ccccc3)nc(-c3ccccc3)n2)cc1 | -12% | 22µM* | -7% | 3 | 0%
N#CCCN(Cc1ccccc1)C(=S)NC(=O)c1ccccc1 | -10% | 14µM* | -25% | 53 | 1%
O=c1c(-c2ccc(F)c(F)c2)nc2cncnc2n1Cc1ccccc1Cl | nt | -2% | -10% | nt | 2%
COc1cccc(Cc2nc3ccccc3nc2SCC(=O)NCCc2ccccc2)c1 | -14%[46 µM] | nt | nt | nt | nt
COc1ccc(CNCC(=O)Nc2ccccc2-n2cccc2)cc1 | -11%[46 µM] | 28µM* | nt | nt | nt
Cc1cc(NC(=O)c2c(Cl)cnn2C)no1 | 8% | 4% | -10% | ? | -5%
O=C1N=C(N2CCCCC2)S/C1=C/C1=Cc2ccccc2OC1 | ? | 28µM* | nt | nt | nt
CN(C)C(=S)Nc1ccc2c(c1)OCO2 | -4%[46 µM] | 10µM* | nt | nt | nt
Cc1ccc(-n2ncc3c(NCc4ccco4)ncnc32)c(C)c1 | ? | -2% | 3.5µM* | ? | -3%
COc1cccc(N(Cc2nnc3n2CCCCC3)C(=O)Nc2cccc(Cl)c2)c1 | 9%[46 µM] | nt | nt | nt | nt
CCc1nn2c(=O)cc(COC(=O)Cc3ccccc3)nc2s1 | 13%[46 µM] | nt | nt | nt | nt
CCCC(=O)N1CCN(c2nc3ccc(F)cc3s2)CC1 | 15%[46 µM] | nt | nt | nt | nt
SMILES | LMNA splice mod | ALDH1A1 block | HPGD block | PNC assembly inh | ALOX12 inhib
Cc1cc(NC(=O)C(=O)NCCN2CCN(C(=O)c3cccs3)CC2)ccc1Br | ? | 6% | -11% | -100* | 4%
Cc1noc(C)c1COc1ccc(C(=O)OCc2nnc(-c3ccc(Cl)cc3)o2)cc1 | 8% | 19% | nt | -84* | -14%
COc1ccc(CCNC(=O)CSc2nnc(Cn3c(=O)sc4ccccc43)n2C)cc1OC | -3% | 0% | nt | -15 | -4%
CCS(=O)(=O)N1CCN(C(=O)c2ccco2)CC1 | 6% | 0% | -4% | ? | 3%
O=C(CCSCc1cccc(F)c1)NCCc1ccccc1 | 4%[46 µM] | nt | nt | nt | nt
CCOc1ccc(NC(=O)C2CCC(CNc3c(N4CCC(C)CC4)c(=O)c3=O)CC2)cc1 (stereo unspecified) | nt | 7% | nt | nt | nt
COc1ccc(C2CC(=O)N(CCCN(C)CCc3ccc(OC)c(OC)c3)C2)cc1 (stereo unspecified) | nt | 14µM* | nt | nt | nt
CCCN(CCC)C(=O)CSc1nc2ccccc2c(=O)n1Cc1ccco1 | 8%[46 µM] | nt | nt | nt | nt
CCOC(=O)c1c(S(=O)(=O)N2CCC(C(=O)N3CCN(c4ccccc4F)CC3)CC2)c(C)n(C)c1C | 8%[46 µM] | nt | nt | nt | nt
O=C(Oc1ccc(C(=S)N2CCOCC2)cc1Br)c1ccccc1F | ? | 25µM* | 32µM* | 39 | -4%
O=C(CCC1CCCN(C(=O)c2ccsc2)C1)NCc1ccc(F)c(F)c1 (stereo unspecified) | 4%[46 µM] | -1% | nt | nt | nt
CC1=CC(C)(C(Cl)Cl)C(C)=CC1=O (stereo unspecified) | -3% | 5% | -19% | -100* | -7%
CCOC(=O)c1ccc(NC(=O)CN2CCc3ccccc3C2)cc1 | 0% | 14µM* | -26% | -12 | -1%
CC(C)c1nc2ccccc2n1CC(O)COC1CCCCC1 (stereo unspecified) | 3%[9.22 µM] | 28µM* | nt | nt | nt
Cc1ccc(C(=O)CSc2nnc3c4ccccc4nc(C(C)(C)C)n23)cc1 | -13% | ? | -22% | 24 | 1%
Cc1ccc(OCc2nc(-c3ccccn3)no2)c(Br)c1 | ? | ? | 18µM* | 9 | -9%
Cc1cccc(C(=O)N2CCN(c3ncnc4c3cnn4-c3ccccc3)CC2)c1 | ? | 10µM* | -4% | -5 | 0%
COC(=O)c1ccccc1NC(=S)NC(=O)c1ccccc1 | -3%[0.0737 µM] | ? | ? | 1 | ?
COc1ccccc1OCC(=O)Nc1nc(-c2ccc(Br)cc2)ns1 | 24%[46 µM] | nt | nt | nt | nt
S=c1nc(C2CC2)[nH]c2ccccc12 | -8% | 13µM* | 16µM* | -11 | -17%
CC(=O)O[C@H]1C[C@H]2CC[C@@H]3[C@H]4C[C@@H]([N+]5(C)CCCCC5)[C@@H](OC(C)=O)[C@]4(C)CC[C@@H]3[C@@]2(C)C[C@@H]1[N+]1(C)CCCCC1 | nt | 3% | -1% | nt | -1%
COc1cccc(C2C(C#N)=C(N)Oc3c2oc(CO)cc3=O)c1 (stereo unspecified) | -4% | 8% | -16% | 271 | -6%
CCOC(=O)c1cc(-c2ccc(C)cc2)n(CCC(=O)NCCCOC)c1C | 5% | 4% | -28% | -18 | 2%
COCC(=O)N1CCC2(CCN(Cc3ccc(C#N)cc3)CC2)CC1 | nt | -3% | -2% | nt | -2%
O=C(COc1ccc(F)cc1)Nc1ccccc1C(=O)OCc1cc(=O)n2nc(C3CC3)sc2n1 | 0%[46 µM] | nt | nt | nt | nt
SMILES | LMNA splice mod | ALDH1A1 block | HPGD block | PNC assembly inh | ALOX12 inhib
COc1ccc2nc(NNC(=O)COc3ccccc3)sc2c1 | nt | 20µM* | nt | nt | nt
COCCn1c(SCC(=O)N2CCCc3ccccc32)nc2ccccc2c1=O | ? | 25µM* | -7% | 3 | -6%
O=C(CCl)Nc1ccc(-c2ccccc2)cc1 | nt | 0.25µM* | nt | nt | nt
Cc1ccccc1C(=O)Nc1ccc2nc(SCC(=O)N3CCc4ccccc43)sc2c1 | -1%[46 µM] | nt | nt | nt | nt
O=[N+]([O-])c1cc(/C=N\Nc2nc(-c3ccccc3)cs2)ccc1O | nt | 11µM* | nt | nt | nt
CCCCC[C@H](O)/C=C/[C@H]1OC(O)C[C@H](O)[C@@H]1C/C=C\CCCC(=O)O (stereo partly specified) | nt | -1% | -6% | nt | -1%

Source: PubChem
